Consider 40 molecules from ChEMBL document CHEMBL1157539, “Thousands of chemical starting points for antimalarial lead identification” (Nature, 2010).

Usually Inhibition stands for the share of the control response that was lost under treatment. Low values mean little suppression, high ones strong suppression.

The structures appear in SMILES notation.

The test deals with Plasmodium falciparum. The test is described as follows: GSK_TCMDC: Inhibition of Plasmodium falciparum 3D7 in whole red blood cells, using parasite LDH activity as an index of growth. Test compounds present at 2uM. The class given is functional.
For the molecule `O=C(Nc1ccc(-c2nc3ccccc3[nH]2)cc1)c1cccc(S(=O)(=O)N2CCCC2)c1`, the Inhibition stood at 100%.
Molecule `CC1CCCN(S(=O)(=O)c2cc(Br)cc3c2N(C(=O)C2CC2)CC3)C1` (stereo not given) displayed an Inhibition of 83%.
`COc1ccc(-c2ccc(NC(=O)c3ccc(Cl)cc3)cc2)cc1CN(C)CCO.O=C(O)C(F)(F)F` yielded an Inhibition of 92%.
With `CCOc1cc(C)ccc1C1CCN(CCCCNC(=O)c2cnc(-c3ccc(C(F)(F)F)cc3)[nH]2)CC1` the figure was 95%; with `Cc1ccc(S(=O)(=O)O)cc1.N=C(NCCc1c[nH]c2ccccc12)NCc1ccccc1Cl`, 83%; with `Br.Cc1ccccc1OCCCON1C(=N)N=C(N)NC1(C)C`, 95%.
Regarding `Cl.FC(F)(F)c1ccc2c(NCCc3ccccc3)ccnc2c1`, the Inhibition stood at 87%.
Turning to `CCCCCCNc1c2ccccc2nc2ccccc12.Cl`, the Inhibition was 97%.
For `Cc1[nH]c(C)c(-c2csc3ccccc23)c(=O)c1Cl`, the Inhibition worked out at 97%.
`CN1CCCN(Cc2ccc(-c3cccc(NC(=O)c4ccc(F)cc4)c3)cc2)CC1.O=C(O)C(F)(F)F` showed an Inhibition of 89%.
With `O=C(/C=C/c1ccc(-c2nc3ccc(Cl)cc3[nH]2)cc1)NCc1cccc(F)c1` the figure was 99%.
Consider `c1ccc(Oc2ccc(Nc3ccnc4cc(-c5cccc(CNCCN6CCOCC6)c5)ccc34)cc2)cc1`, for which the Inhibition came to 100%.
`COc1ccccc1NC(=O)Nc1ccc(-c2ccc(-c3nc4cc(C(F)(F)F)ccc4[nH]3)cc2)cc1` showed an Inhibition of 100%.
In turn, `Cc1[nH]c(C)c(-c2ccc(CCc3ccc(C(F)(F)F)cc3)nc2)c(=O)c1Cl` gave an Inhibition of 97%.
`Fc1ccc2[nH]c(-c3ccc(-c4ccc(CNCCc5cccnc5)cc4)s3)nc2c1.O=C(O)C(F)(F)F` showed an Inhibition of 100%.
Turning to `CCOP(=O)(OCC)c1ccc(OC)c(-c2ccc[nH]2)c1`, the Inhibition came to 95%.
`COc1ccc(CNCCc2cccs2)cc1-c1cccc(S(=O)(=O)NCCN2CCCC2)c1.O=C(O)C(F)(F)F` came in with an Inhibition of 98%.
Then `COc1cccc(Nc2c(C(N)=O)cnc3ccc(-c4ccc([S+](C)[O-])cc4)cc23)c1.O=C(O)C(F)(F)F` (stereo not given), with 96%; and `O=C(Nc1ccc(Cl)c(Cl)c1)C1CCC(=O)N1[C@@H](Cc1ccccc1)C(=O)NCCc1ccc(Cl)cc1` (stereo not given in full), with 95%; and `O=C(NCCCCN1CCN(CC=Cc2ccccc2)CC1)c1ccc(NC(=O)c2cc(Cl)cc(Cl)c2)cc1`, with 100%.
`COc1ccc2[nH]c(C)cc(=NN=Cc3ccccc3F)c2c1` registered an Inhibition of 100%.
`CC(CC(=O)NCC1(c2ccc(F)cc2Cl)CCOCC1)C(=O)c1ccc(Cl)cc1` (stereo not given): the Inhibition is listed as 99%.
The molecule `Nc1nc2c(ncn2COC(COCc2ccccc2)COCc2ccccc2)c(=O)[nH]1.Nc1nc2ncn(COC(COCc3ccccc3)COCc3ccccc3)c2c(=O)[nH]1` came in with an Inhibition of 86%.
Then `COc1ccc2ncc(F)c(CCN3CCC(CNCc4cccc5c4OCO5)CC3)c2n1.Cl`, with 93%; and `Nc1ncc(Cc2ccc3c(ccc4ccccc43)c2)c(N)n1`, with 97%; and `Cc1cc(N[C@@H](Cc2ccccc2)C(=O)NC2CCCC2)nc(NCCCOC(C)C)n1.O=C(O)C(F)(F)F`, with 92%.
On to `O=C(Nc1ccc(-c2csc3nccn23)cc1)c1ccc(Cl)cc1`, for which the Inhibition came to 100%.
`OC(c1cccc2ccccc12)C1CN(CCc2ccccc2)CCC1(O)c1ccccc1` (stereo not given) gave an Inhibition of 99%.
`Cc1cccc2nc(-c3cccc(-c4ccc(NC(=O)NCc5ccccc5)cc4)c3)[nH]c12` registered an Inhibition of 100%.
As to `CNC(=N)c1ccc(NC(=O)c2ccc(C(=O)Nc3ccc(C(=N)NC)cc3)cc2)cc1.Cl`, the Inhibition turned out to be 96%.
Take `CC(C)Sc1nncc(-c2cnnc(SC(C)C)n2)n1`: the Inhibition is listed as 100%.
With `CC(C)OC(=O)c1ccccc1S(N)(=O)=O` the figure was 97%; with `Br.CC1(C)N=C(N)N=C(N)N1OCC1COc2ccccc2O1` (stereo not given), 96%.
Then `CCc1c[nH]c2c(N3CCCC3=O)cc(C(=O)N[C@@H](Cc3ccccc3)[C@H](O)CNC(C)(C)c3cccc(OC)c3)cc12`, with 93%; and `Cn1nccc1C(=O)NCCNCc1cccc(-c2ccc(-c3nc4ccccc4[nH]3)cc2)c1.O=C(O)C(F)(F)F`, with 100%.
In turn, `CCCn1cc2c(ccc3nc(N)nc(N)c32)n1` displayed an Inhibition of 95%.
In the case of `COc1ccc(CNCc2ccc(-c3ccc(-c4nc5cc(F)ccc5[nH]4)cc3)cc2)cc1.O=C(O)C(F)(F)F`, the Inhibition is reported as 99%.
Then `Cc1c(C)c2c(c(C)c1O)CC[C@](C)(C(=O)N1CCC(CCN3CCC(c4c[nH]c5ccccc45)CC3)CC1)O2`, with 99%; and `Cc1cc(N[C@@H](Cc2ccccc2)C(=O)Nc2ccccc2)nc(Nc2ccccc2)n1.O=C(O)C(F)(F)F`, with 100%; and `O=C(O)C(F)(F)F.c1cc(-c2ccc(CNCCCN3CCOCC3)cc2)cc(-c2nc3ccccc3[nH]2)c1`, with 100%.
